About 83,000 compounds went through this panel and 20% of them were active in at least one assay; those are over-represented in the sample as a whole.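 Single-dose data. Exposure time 48 hours. Values below 10 considered active.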 Active and inactive are the calls of the source.
Columns and labels:
Assay in all cases: NCI-60 one-dose screen, 48 h (100 = growth as untreated, 0 = no growth, -100 = all killed)
Settings in all cases: 10 µM
SR leukemia = test system: SR leukemia
RPMI-8226 leukemia = test system: RPMI-8226 leukemia
OVCAR-8 ovarian = test system: OVCAR-8 ovarian
OVCAR-5 ovarian = test system: OVCAR-5 ovarian
OVCAR-4 ovarian = test system: OVCAR-4 ovarian
SK-OV-3 ovarian = test system: SK-OV-3 ovarian
IGROV1 ovarian = test system: IGROV1 ovarian
OVCAR-3 ovarian = test system: OVCAR-3 ovarian
HS 578T breast = test system: HS 578T breast
NCI/ADR-RES ovarian = test system: NCI/ADR-RES ovarian
T-47D breast = test system: T-47D breast
MDA-MB-435 melanoma = test system: MDA-MB-435 melanoma
SW-620 colon = test system: SW-620 colon
MCF7 breast = test system: MCF7 breast
HCT-116 colon = test system: HCT-116 colon
HCC-2998 colon = test system: HCC-2998 colon
KM12 colon = test system: KM12 colon
BT-549 breast = test system: BT-549 breast

Row | SMILES | growth (SR leukemia) | growth (RPMI-8226 leukemia) | growth (OVCAR-8 ovarian) | growth (OVCAR-5 ovarian) | growth (OVCAR-4 ovarian) | growth (SK-OV-3 ovarian) | growth (IGROV1 ovarian) | growth (OVCAR-3 ovarian) | growth (HS 578T breast) | growth (NCI/ADR-RES ovarian) | growth (T-47D breast) | growth (MDA-MB-435 melanoma) | growth (SW-620 colon) | growth (MCF7 breast) | growth (HCT-116 colon) | growth (HCC-2998 colon) | growth (KM12 colon) | growth (BT-549 breast)
1 | COc1cc(C2CC(c3ccccc3)=NN2C(C)=O)cc(OC)c1OC (stereo unspecified) | 28.1% (inactive) | 81.7% (inactive) | 51.2% (inactive) | 92.3% (inactive) | 78.5% (inactive) | 47.5% (inactive) | 24.6% (inactive) | -10.7% (active) | 48.4% (inactive) | 11.1% (inactive) | 34.1% (inactive) | -29.4% (active) | 19.1% (inactive) | 14.6% (inactive) | 19.3% (inactive) | 49.7% (inactive) | 18.4% (inactive) | –
2 | COc1ccc(C2CC(c3cc(OC)c(OC)c(OC)c3)=NN2)cc1 (stereo unspecified) | -35.1% (active) | -8.7% (active) | 100% (inactive) | 97.9% (inactive) | 84.9% (inactive) | 81.5% (inactive) | 62.6% (inactive) | 35.1% (inactive) | 104% (inactive) | 68.3% (inactive) | 51.7% (inactive) | 19.9% (inactive) | 48% (inactive) | 10.2% (inactive) | 53.3% (inactive) | 79.3% (inactive) | 15.1% (inactive) | –
3 | CN(C)CCCN1c2ccccc2CCc2ccc(Cl)cc21 | 49.2% (inactive) | 47.8% (inactive) | 77.1% (inactive) | 77.5% (inactive) | 53.1% (inactive) | 82.4% (inactive) | 59.3% (inactive) | 72.3% (inactive) | 68.7% (inactive) | 59.5% (inactive) | 41.3% (inactive) | 28.5% (inactive) | – | 50.8% (inactive) | 43% (inactive) | -13.4% (active) | 79.3% (inactive) | 77.8% (inactive)
4 | Nc1ncnc2c1ncn2C1(CO)OCC(O)C(O)C1O (stereo unspecified) | 109% (inactive) | 104% (inactive) | 102% (inactive) | 109% (inactive) | 111% (inactive) | 98.2% (inactive) | 105% (inactive) | 103% (inactive) | 104% (inactive) | 98.6% (inactive) | 96.2% (inactive) | 107% (inactive) | 110% (inactive) | 101% (inactive) | 108% (inactive) | 101% (inactive) | 98.6% (inactive) | –
5 | COc1ccc2c(c1)C(=O)/C(=C/c1ccc([N+](=O)[O-])o1)O2 | 2.34% (active) | -3.06% (active) | -71.6% (active) | -52.2% (active) | -87% (active) | 48.7% (inactive) | -66.3% (active) | -84.5% (active) | 17.8% (inactive) | 13.4% (inactive) | -46.9% (active) | -72.5% (active) | – | -18.7% (active) | -44.9% (active) | -78.5% (active) | -80.3% (active) | -49.9% (active)
6 | CC(=O)N[C@H](C(=O)N[C@@H](CCCNC(=N)N)C(=O)N[C@@H](CCCCN)C(=O)N[C@@H](CCCNC(=N)N)C(=O)N[C@]1(C)CCC/C=C\CCC[C@@](C)(C(=O)N[C@@H](CC(C)C)C(=O)N[C@@H](CC(C)C)C(=O)N[C@@H](CCC(N)=O)C(=O)N[C@@H](CCC(=O)O)C(=O)N[C@@H](CCCNC(=N)N)C(=O)N[C@@H](CCC(=O)O)C(=O)N[C@@H](CC(C)C)C(=O)N[C@H](C(=O)N[C@@H](CCC(=O)O)C(N)=O)C(C)C)NC(=O)[C@H](CCCNC(=N)N)NC(=O)[C@H](CC(C)C)NC1=O)C(C)C | 104% (inactive) | 104% (inactive) | 104% (inactive) | 111% (inactive) | 107% (inactive) | 108% (inactive) | 110% (inactive) | 109% (inactive) | 119% (inactive) | 109% (inactive) | 92.4% (inactive) | 110% (inactive) | – | 102% (inactive) | 105% (inactive) | 109% (inactive) | 105% (inactive) | 102% (inactive)
7 | Cc1ccc(S(=O)(=O)N(C)CCCCCC(=O)O)cc1 | 101% (inactive) | 113% (inactive) | 103% (inactive) | 101% (inactive) | 106% (inactive) | 112% (inactive) | 99.4% (inactive) | 106% (inactive) | 108% (inactive) | 98.6% (inactive) | 95.7% (inactive) | 105% (inactive) | 109% (inactive) | 89.5% (inactive) | 100% (inactive) | 105% (inactive) | 95.3% (inactive) | –
8 | Cc1nn(-c2ccc(-c3ccc(OC(F)(F)F)cc3)cc2)c2nc(Cc3ccccc3)nc(N)c12 | 41.8% (inactive) | 92.1% (inactive) | 33% (inactive) | 57.6% (inactive) | 4.27% (active) | 56.9% (inactive) | 47.3% (inactive) | 46.5% (inactive) | 55.5% (inactive) | 40.5% (inactive) | 49% (inactive) | 83.5% (inactive) | – | 73.8% (inactive) | 36.3% (inactive) | 77.2% (inactive) | 79.6% (inactive) | 99.4% (inactive)
9 | CC(=O)/C(=C/c1ccc(Br)cc1)C(=O)c1ccccc1 | -16.8% (active) | -26.3% (active) | 63.7% (inactive) | 86.6% (inactive) | 81.4% (inactive) | 120% (inactive) | 74% (inactive) | 81.9% (inactive) | 90.7% (inactive) | 85.8% (inactive) | 86.5% (inactive) | 65.9% (inactive) | 58.2% (inactive) | 43.4% (inactive) | 12.2% (inactive) | – | 58.6% (inactive) | 96.9% (inactive)
10 | CCCCCC(=O)O[C@]1(C(C)=O)CCC2C3CCC4=CC(=O)CC[C@]4(C)C3CC[C@@]21C (stereo partly specified) | 2.49% (active) | -12.4% (active) | 24.4% (inactive) | 74% (inactive) | 18.4% (inactive) | 64.3% (inactive) | 33.4% (inactive) | 7.34% (active) | 54.9% (inactive) | 12.9% (inactive) | 28.6% (inactive) | 28.4% (inactive) | 29.5% (inactive) | 13.4% (inactive) | 11.5% (inactive) | – | 28.7% (inactive) | 31.1% (inactive)
11 | O=C(CC(CC(=O)c1ccccc1)c1ccccc1O)c1ccccc1 | 92.9% (inactive) | 85.2% (inactive) | 95.9% (inactive) | 96.9% (inactive) | 91.2% (inactive) | 94.5% (inactive) | 101% (inactive) | 94.3% (inactive) | 86.6% (inactive) | 92.1% (inactive) | 83% (inactive) | 99.1% (inactive) | 96.7% (inactive) | 89.3% (inactive) | 88.5% (inactive) | 105% (inactive) | 99.8% (inactive) | –
12 | O=C1/C=C/[C@@H](O)[C@@H]2C[C@@H](O)C[C@H]2/C=C/CCC[C@H](C(F)(F)F)O1 | -5.34% (active) | -23.8% (active) | 2.07% (active) | 16.2% (inactive) | 28.5% (inactive) | 57.8% (inactive) | 19.4% (inactive) | -28% (active) | 38.5% (inactive) | -9.43% (active) | -57.2% (active) | 6.68% (active) | – | -64.2% (active) | -30.4% (active) | -36.5% (active) | 30% (inactive) | 15.8% (inactive)
13 | CCCCC/C=C/C/C=C/CCCCCCCC1=NC(C)(C)CN1C(C)C | 2.99% (active) | -35.7% (active) | 28.3% (inactive) | 62.9% (inactive) | 27.2% (inactive) | 68.1% (inactive) | 8.27% (active) | 17.4% (inactive) | 26.7% (inactive) | 37.1% (inactive) | 16.5% (inactive) | 15.9% (inactive) | – | -16.4% (active) | -36.8% (active) | – | -92% (active) | 77.8% (inactive)
14 | COc1cc2cc(Oc3ccc(NC(=O)c4ccccc4)cc3)c(C)nc2cc1OC | 70.2% (inactive) | 96.8% (inactive) | 22.7% (inactive) | 112% (inactive) | 78.9% (inactive) | 73.4% (inactive) | 91.5% (inactive) | 83.4% (inactive) | 57.1% (inactive) | 81.3% (inactive) | 79.8% (inactive) | 104% (inactive) | – | 78.7% (inactive) | 87.1% (inactive) | 125% (inactive) | 94.5% (inactive) | 82.3% (inactive)
15 | CCN(CC)CCCOc1cccc2c1C(=O)c1cccc(OCCCN(CC)CC)c1C2=O | 3.15% (active) | 18.6% (inactive) | 28.1% (inactive) | 55.8% (inactive) | 32.9% (inactive) | 41.5% (inactive) | 25.8% (inactive) | 35% (inactive) | 58.4% (inactive) | 35.3% (inactive) | 61.7% (inactive) | 39.7% (inactive) | 24.4% (inactive) | 11.9% (inactive) | 22.5% (inactive) | 57.4% (inactive) | 40.9% (inactive) | –
16 | CN(C)CCOc1cccc(NC2=C(Cl)C(=O)C(Nc3cccc(OCCN(C)C)c3)=C(Cl)C2=O)c1 | -18.2% (active) | -46.9% (active) | -94.9% (active) | -53.9% (active) | -100% (active) | 94.9% (inactive) | -76.6% (active) | -97.3% (active) | 0.785% (active) | 57.2% (inactive) | -42.1% (active) | -68.6% (active) | -54.9% (active) | -40.8% (active) | -89.4% (active) | 11.6% (inactive) | 34.4% (inactive) | –

Source: PubChem BioAssay (NCI)
